In PubChem BioAssay AID2284095 (EPA ToxCast):
Results filed as inconclusive are left out. Calls of active or inactive are those of the source. The calls were made as follows: active = hit-call score of the fitted dose curve at least 0.9, where 1 is the maximum; inconclusive = response in the unintended direction; inactive = score below 0.9.

Each compound was assayed against human Chymotrypsin Serine Peptidase, ELANE (gene 1991) (UniProt P08246) (assay: ERF_FR_ENZ_hELANE: Eurofins (ERF) Enzymatic Neutrophil Elastase LeadHunter Assay for human Chymotrypsin Serine Peptidase).
Protocol: ERF_FR_ENZ_hELANE is a biochemical, single-readout assay that uses extracted gene-proteins in a cell-free assay. Measurements were taken 0.5 hour after chemical dosing in a 96-well plate. See Neutrophil Elastase Human Chymotrypsin Serine Peptidase Enzymatic Assay, Cerep.ERF_FR_ENZ_hELANE is an assay component calculated from the ERF_FR_ENZ_hELANE assay. It is designed to measure enzyme activity using a type of enzyme reporter as detected by absorbance with spectrophotometry technology.Data from the assay component ERF_FR_ENZ_hELANE was analyzed at the assay endpoint, ERF_FR_ENZ_hELANE, in the positive analysis fitting direction relative to DMSO as the negative control and baseline of activity. Using a type of enzyme reporter, loss-of-signal activity can be used to understand changes in enzymatic activity as they relate to gene ELANE. To generalize the intended target to other relatable targets, this assay endpoint is annotated to the protease intended target family, where the subfamily is serine peptidase.
Human cells are incubated for 30 minutes at 37 C with MeOSAAPV-pNa (0.4 mM) as sunstrate and 3',4'dichloroisocoumarin as control inhibitor. Test Sample Requirements: Minimum for 1) Screen: 60 ul of 10 mM stock -OR- 1 mg (pre-weighed) for 10 uM final testing. 2) Dose Response: 90 ul of 10 mM stock -OR- 1 mg (pre-weighed) for a top concentration at 10 uM.

human Chymotrypsin Serine Peptidase, ELANE (gene 1991), sequence (P08246 whole entry, looked up): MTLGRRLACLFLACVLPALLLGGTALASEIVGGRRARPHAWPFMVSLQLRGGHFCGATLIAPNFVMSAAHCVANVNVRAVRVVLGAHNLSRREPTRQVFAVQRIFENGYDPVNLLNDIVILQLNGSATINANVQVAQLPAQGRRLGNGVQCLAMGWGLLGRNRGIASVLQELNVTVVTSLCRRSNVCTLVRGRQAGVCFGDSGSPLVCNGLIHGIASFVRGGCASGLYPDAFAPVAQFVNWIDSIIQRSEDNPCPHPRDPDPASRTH

| SMILES | outcome | AC50 |
| --- | --- | --- |
| COc1cc(CCC(=O)CC(=O)CCc2ccc(O)c(OC)c2)ccc1O | inactive | – |
| COc1cc(/C=C/C(=O)CC(=O)/C=C/c2ccc(O)c(OC)c2)ccc1O | inactive | – |
| O=C(/C=C/c1ccc(O)cc1)CC(=O)/C=C/c1ccc(O)cc1 | – | 8.6 µM (active) |
